Assay results as given in PubChem BioAssay (NCI).
Compounds without any hit were thinned out: in the full panel of roughly 83,000, 20% have a hit.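 Assay: single dose, 48 h. Readout: percent growth (0 = no net growth; negative = cell death). Active: <10.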 A number with no mark means an inactive call. Calls of active or inactive are those of the source.

Tests used:
Test in all cases: NCI-60 one-dose screen, 48 h (100 = growth as untreated, 0 = no growth, -100 = all killed)
Details in all cases: 10 µM unless noted
DU-145 prostate = tested on: DU-145 prostate
K-562 leukemia = tested on: K-562 leukemia
MALME-3M melanoma = tested on: MALME-3M melanoma
MDA-MB-231 breast = tested on: MDA-MB-231 breast
RXF 393 renal = tested on: RXF 393 renal
SF-268 CNS = tested on: SF-268 CNS
SF-295 CNS = tested on: SF-295 CNS
SF-539 CNS = tested on: SF-539 CNS
UACC-257 melanoma = tested on: UACC-257 melanoma
M14 melanoma = tested on: M14 melanoma
HCT-15 colon = tested on: HCT-15 colon
HT29 colon = tested on: HT29 colon
SNB-75 CNS = tested on: SNB-75 CNS
SNB-19 CNS = tested on: SNB-19 CNS
U251 CNS = tested on: U251 CNS
PC-3 prostate = tested on: PC-3 prostate
SK-MEL-5 melanoma = tested on: SK-MEL-5 melanoma
UACC-62 melanoma = tested on: UACC-62 melanoma
LOX IMVI melanoma = tested on: LOX IMVI melanoma
SK-MEL-28 melanoma = tested on: SK-MEL-28 melanoma

| SMILES | growth (DU-145 prostate) | growth (K-562 leukemia) | growth (MALME-3M melanoma) | growth (MDA-MB-231 breast) | growth (RXF 393 renal) | growth (SF-268 CNS) | growth (SF-295 CNS) | growth (SF-539 CNS) | growth (UACC-257 melanoma) | growth (M14 melanoma) | growth (HCT-15 colon) | growth (HT29 colon) | growth (SNB-75 CNS) | growth (SNB-19 CNS) | growth (U251 CNS) | growth (PC-3 prostate) | growth (SK-MEL-5 melanoma) | growth (UACC-62 melanoma) | growth (LOX IMVI melanoma) | growth (SK-MEL-28 melanoma) |
| --- | --- | --- | --- | --- | --- | --- | --- | --- | --- | --- | --- | --- | --- | --- | --- | --- | --- | --- | --- | --- |
| CC[C@H](Nc1ncnc2nc[nH]c12)c1nc2cccc(F)c2c(=O)n1-c1ccccc1 | 62.4% | 83.6% | 88.9% | 89.1% | 2.02% (active) | 71% | 57.9% | 102% | 39.9% | 85.3% | 88.9% | 50.4% | 25.8% | 71.5% | 77% | 50.9% | 80.2% | 39.1% | 74.6% | 69.3% |
| COc1cc(CCc2cc(NC(=O)c3ccc(N4C[C@@H](C)N[C@@H](C)C4)cc3)n[nH]2)cc(OC)c1 | 37.7% | 8.61% (active) | 26.6% | 44.2% | -10.1% (active) | 39.4% | 62.4% | 16.9% | 3.28% (active) | 18% | 53.5% | 4.25% (active) | 6.83% (active) | 83.4% | 45.2% | 47.2% | 17.3% | 45.4% | -30.9% (active) | 35.7% |
| C=CC(=O)N1CCC[C@H](n2c(=O)n(-c3ccc(Oc4ccccc4)cc3)c3c(N)ncnc32)C1 | 62.4% | 66.7% | 98.2% | 99.6% | 84.8% | 71.6% | 98.4% | 104% | 62.9% | 84.1% | 98.3% | 68.9% | 113% | 79.1% | – | 87.9% | 94.1% | 81.2% | 72.4% | 113% |
| FC(F)(F)c1ccc(CNc2ccc(Cc3c[nH]c4ncc(Cl)cc34)cn2)cn1 | 61.2% | 12.4% | 15.9% | 24.5% | -7.15% (active) | 27.7% | 13.6% | 19.3% | 7.18% (active) | 11.5% | 19.9% | 2.92% (active) | 9.21% (active) | 37% | – | 18.3% | -59.8% (active) | 6.74% (active) | 15.2% | 17.8% |
| C1=C\COCc2cc(ccc2OCCN2CCCC2)Nc2nccc(n2)-c2cccc(c2)COC/1 | 13.7% | 1.93% (active) | -79.3% (active) | -1.88% (active) | -74.8% (active) | -0.949% (active) | -33.8% (active) | -83.7% (active) | -75.1% (active) | -59.4% (active) | 1.31% (active) | -30.8% (active) | -95.8% (active) | 1.55% (active) | -22.6% (active) | 0.91% (active) | -96.5% (active) | -68.7% (active) | -70.2% (active) | -41.8% (active) |
| O=C(Cc1ccc(/C=C/C(=O)c2ncc[nH]2)cc1)Nc1ccc(S(F)(F)(F)(F)F)cc1 | 78.5% | 17.8% | 88% | 70.4% | 94.7% | 80% | 80.8% | 93.2% | 103% | 67.7% | 34.2% | -25.7% (active) | 72.8% | 75.9% | – | 58.9% | 98.4% | 86.7% | -59% (active) | 100% |
| Nc1cc(C(F)(F)F)c(-c2cc(N3CCOCC3)nc(N3CCOCC3)n2)cn1 | 3.11% (active) | 0.801% (active) | -60.8% (active) | -1.72% (active) | -39.7% (active) | 6.65% (active) | -46.8% (active) | -57% (active) | -49.5% (active) | -62.1% (active) | -10% (active) | -29.2% (active) | -69% (active) | 0.838% (active) | – | -10.4% (active) | -75.5% (active) | -72.7% (active) | -44.6% (active) | -47.5% (active) |
| O=C(NC1CCNCC1)c1[nH]ncc1NC(=O)c1c(Cl)cccc1Cl | 12.3% | 5.78% (active) | -38.8% (active) | 1.88% (active) | -50% (active) | 9.79% (active) | 8.53% (active) | -41.9% (active) | -6.15% (active) | 9.93% (active) | 72.7% | -26.7% (active) | -40.7% (active) | 12.5% | 4.47% (active) | 5.97% (active) | -12.8% (active) | -41.9% (active) | 8.93% (active) | -14.5% (active) |
| O=C1C=CC2(NN=C(c3ccccc3)N2c2ccc(Cl)cc2)c2cccc(O)c21 (centres undefined) | 51.9% | 25.5% | 38.8% | 77.4% | 119% | 57.3% | 27.8% | 26.6% | 5.85% (active) | 28.9% | 18.7% | 73% | 33.1% | 34.8% | – | 39.1% | -70.2% (active) | -33.1% (active) | 2.09% (active) | 52.6% |
| N#CC[C@H](C1CCCC1)n1cc(-c2ncnc3[nH]ccc23)cn1 | 62.8% | 70.4% | 97% | 60.4% | 15.9% | 59.8% | 76.6% | 67.4% | 78.9% | 77.9% | 89.7% | 62.9% | 33.8% | 90.7% | 63.9% | 59% | 84.8% | 82% | 55.3% | 79.9% |
| Cc1cc(Nc2nc(N[C@@H](C)c3ncc(F)cn3)ncc2Cl)n[nH]1 | 99.5% | 77.6% | 56.4% | 83.8% | 24.4% | 72% | 94.4% | 80.8% | 71.1% | 58.7% | 58.4% | 39.1% | 88.3% | 80.9% | 52.7% | 81.8% | 95.9% | 65% | 37.9% | 87.8% |
| CN1CC[C@@H](c2c(O)cc(O)c3c(=O)cc(-c4ccccc4Cl)oc23)[C@@H]1CO | 10.7% | 4.81% (active) | -46.8% (active) | 6.99% (active) | -62.8% (active) | 3.32% (active) | 3.04% (active) | -33.3% (active) | -25.8% (active) | -35.4% (active) | 3.39% (active) | -12.6% (active) | -63.9% (active) | 10.2% | 4.32% (active) | 1.22% (active) | -9% (active) | -51.4% (active) | 6.25% (active) | -25.6% (active) |
| O=C(Nc1ccc(Nc2ncnc3sc4c(c23)CCOC4)cc1)Nc1ccc(Cl)c(C(F)(F)F)c1 | 96.1% | 88.5% | 88.7% | 95.2% | 98.9% | 99.4% | 83.1% | 63.8% | 105% | 77.7% | 98.9% | 81.1% | 69.1% | 110% | – | 60.8% | 98.1% | 93.4% | 99.9% | 95.1% |
| C[C@@H]1COC(Nc2ccc3ncnc(Nc4ccc(OCc5nccs5)c(Cl)c4)c3c2)=N1 | 36.1% | 22.6% | 38% | 42.8% | 49.1% | 46.5% | 18.9% | 65.5% | 48.3% | 19.5% | 29.2% | 14.8% | 27.9% | 67.8% | 42.3% | 8.43% (active) | -39% (active) | 23.5% | 17.8% | 29.8% |
| COc1cc2ncnc(Nc3cccc(Cl)c3F)c2cc1OC(=O)N1CCN(C)C[C@H]1C | 65% | 60.9% | 106% | 78.7% | 67.9% | 73.4% | 83.7% | 84.1% | 68.8% | 84.9% | 75.1% | 53.9% | 71% | 83.4% | 75.8% | 64.4% | 81.3% | 77.3% | 79.6% | 87.3% |
